Mcl-1 Bim block – inhibitors of Bim peptide binding to Mcl-1, primary screen, biochemical, bead-based flow cytometry, multiplex; Bim peptide-Mcl-1 binding; inhibition, % at 10 µM; Induced myeloid leukemia cell differentiation protein Mcl-1 (Homo sapiens), Q07820; 190,000 tested, 0.1% active; in the data active = inhibition above about 40%
Target sequence (Q07820 whole entry, looked up): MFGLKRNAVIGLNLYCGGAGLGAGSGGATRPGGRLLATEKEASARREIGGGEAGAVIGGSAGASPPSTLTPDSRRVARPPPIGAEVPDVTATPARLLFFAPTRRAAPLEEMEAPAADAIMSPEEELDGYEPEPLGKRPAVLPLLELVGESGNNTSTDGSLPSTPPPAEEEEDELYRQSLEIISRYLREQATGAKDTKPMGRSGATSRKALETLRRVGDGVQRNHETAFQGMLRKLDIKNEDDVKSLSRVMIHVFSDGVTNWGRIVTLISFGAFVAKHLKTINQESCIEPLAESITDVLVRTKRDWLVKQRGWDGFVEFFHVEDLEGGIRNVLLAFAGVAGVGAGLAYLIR
eIF4E-4G inh – eIF4E–eIF4G protein interaction inhibitors, primary screen, biochemical, uHTS, TR-FRET, eIF4GI fragment; Eukaryotic translation initiation factor 4E (Mus musculus) + Eukaryotic translation …; TR-FRET eIF4E-eIF4GI(517-606) binding, 2 h; inhibition, % at 21.7 µM; 220,000 tested, 0.37% active; AID 782, 2007
p47phox inh – p47phox/p22phox peptide binding inhibitors, primary screen, biochemical, uHTS, NADPH oxidase regulatory subunit | Neutrophil cytosol factor 1 (Homo sapiens), P14598 | fluorescence polarization, 2 h | inhibition, % at 24.7 µM | 220,000 tested, 0.53% active | AID 1274, 2008
14-3-3 Bad inh – inhibitors of 14-3-3 zeta/Bad binding, primary screen, biochemical, TR-FRET, bovine 14-3-3 zeta; inhibition, % at 21.7 µM; TR-FRET 14-3-3zeta/Dy647-pBad peptide displacement, 1 h; 220,000 tested, 0.71% active;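 active = inhibition above about 70%, limit read from the data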
Target sequence (P63103 whole entry, looked up): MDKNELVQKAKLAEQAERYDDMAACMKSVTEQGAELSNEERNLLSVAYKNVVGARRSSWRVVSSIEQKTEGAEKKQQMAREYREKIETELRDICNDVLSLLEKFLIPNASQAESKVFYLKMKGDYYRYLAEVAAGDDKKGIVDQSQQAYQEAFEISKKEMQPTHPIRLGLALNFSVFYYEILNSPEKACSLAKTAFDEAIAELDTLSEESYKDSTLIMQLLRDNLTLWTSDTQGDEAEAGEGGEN
Mcl1-Noxa inh – Mcl-1/Noxa binding inhibitors, primary screen, biochemical, TR-FRET, 1536-well; Induced myeloid leukemia cell differentiation protein Mcl-1 (Homo sapiens), Q07820; TR-FRET Mcl-1/Noxa peptide binding, 2 h; inhibition, % at 21.7 µM; 220,000 tested, 1.5% active; AID 1022, 2008;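 active = compounds that cut the protein-peptide binding signal by more than 50% relative to plate controls in a single-dose test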;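 also: His-tagged Mcl-1 with rhodamine Noxa BH3 peptide and terbium anti-His antibody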
Mcl1 Bid PPI – Mcl-1/Bid binding inhibitors, primary screen, biochemical, TR-FRET, 1536-well; inhibition, % at 21.7 µM; TR-FRET Mcl-1/Bid-Dy647 peptide binding; Induced myeloid leukemia cell differentiation protein Mcl-1 (Homo sapiens), Q07820; AID 1021, 2008; 220,000 tested, 0.97% active;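 active = compounds that cut the binding signal by more than half at the single screening dose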;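 also: His-tagged Mcl-1 with europium anti-His antibody binding Bid BH3 peptide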
A number is an active result; – = inactive; · = no result shown; ! = a repeat was not active; [ ] = remark or other dose. Sampled rows, rich in hits. Any-hit rate of the full collection: about 3.3%.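 The calls were made as follows, unless noted: active = inhibition above about 30% (limit read from the data); inactive = the rest.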

SMILES | Mcl-1 Bim block | eIF4E-4G inh | p47phox inh | 14-3-3 Bad inh | Mcl1-Noxa inh | Mcl1 Bid PPI
CN1CCN(C(c2ccccn2)c2cc(Cl)c3cccnc3c2O)CC1 (centres undefined) | – | – | – | – | – | –
O=C(CSc1cccc[n+]1[O-])Nc1cc([N+](=O)[O-])ccc1Cl | – | – | – | – | – | –
O=C(/C=C/c1ccc(F)cc1)NCC1(c2ccccc2)CCOCC1 | – | – | – | – | – | –
Cc1cccc(C)c1NC(=O)COC(=O)c1cccnc1 | – | – | – | – | 55.8 | –
COC(=O)n1c(=S)oc2cc(Cl)ccc21 | – | 61 | – | – | – | –
COc1cc(/C=C2\SC(c3ccccc3)=NC2=O)cc(Cl)c1O | – | – | – | – | 73 | –
CCN(CC)S(=O)(=O)c1ccc(C(=O)OCCN2C(=O)c3cccc4c(N5CCOCC5)ccc(c34)C2=O)cc1 | – | – | – | – | – | –
CCC(=O)OCCNc1cc(SCCC(=O)OC)c2nonc2c1[N+](=O)[O-] | – | – | – | – | – | –
Cc1ncc(CO)c(/C=N/NC(=O)c2cc(O)c(O)c(O)c2)c1O | – | – | – | – | 67 | –
CCCC(=O)OCCNc1cc(Sc2nc3ccccc3[nH]2)c2nonc2c1[N+](=O)[O-] | – | – | – | – | 51.8 | –
COc1ccc(N2CCN(C(=O)[C@H](Cc3c[nH]c4ccccc34)NC(C)=O)CC2)cc1 | – | – | – | – | – | –
CCCCCCCN1C/C=C\C(c2ccc(OC)cc2)N(Cc2ccc(F)cc2)C(=O)[C@H]1Cc1ccccc1 (some centres undefined) | · | – | – | – | – | –
CC(=O)Nc1cccc(C(=O)/C=C/c2ccc(/C=C/C(=O)c3cccc(NC(C)=O)c3)cc2)c1 | – | – | – | – | – | 58.9
CCOc1ccccc1N/C(=C(/C(Cl)=C(Cl)Cl)[N+](=O)[O-])n1cncn1 | – | – | – | 74 | – | 61
CC(=O)N(C1=C(Cl)C(=O)c2ccccc2C1=O)C1CCCCC1 | · | – | – | – | 91 | –
Cc1[nH]c2ccccc2c1-c1csc(NC(=O)CSCCO)n1 | – | – | – | – | – | –
NC(=S)n1[nH]c(-c2ccc([N+](=O)[O-])cc2)c(N=Nc2ccccc2[N+](=O)[O-])c1=O | – | – | 30 | – | 84 | 90
CN(C)c1ccc(CNCCC2(O)CCOC(C)(C)C2)cc1 (centres undefined) | – | – | – | 75 | – | –
CCN(CC)c1ccc(NC(=O)c2cncc(Br)c2)cc1 | – | – | – | – | 58 | –
Oc1ccc(/C=N/N=C(c2ccccc2)c2ccccc2)c(O)c1O | – | 33[fluorescence artefact?] | – | – | 101 | –
COc1ccc(C(=O)/C=C/Nc2ccc(S(N)(=O)=O)cc2)cc1OC | · | – | – | – | – | –
CC(C)(O)C#Cc1ccc(CN2CCN(C3CCCCC3)C(CCO)C2)cc1 (centres undefined) | – | – | – | – | 81.2 | –
CCn1c(S(=O)(=O)O)nc2ccccc21 | · | – | – | – | – | –
COc1ccccc1NC(=O)CSc1nnnn1-c1ccc2c(c1)OCO2 | – | – | – | – | – | 99
Nc1ccn(Cc2ccc(F)cc2)n1 | – | – | – | – | – | –
SMILES | Mcl-1 Bim block | eIF4E-4G inh | p47phox inh | 14-3-3 Bad inh | Mcl1-Noxa inh | Mcl1 Bid PPI
CCNc1nc(ON=C(C)C)nc(N(C)C)n1 | – | – | – | – | – | –
CN(C)/C=N/c1c(C#N)cnn1-c1ccc(C(F)(F)F)cn1 | – | – | 155.3 | – | – | –
CN1CCN(CCCNC(=O)c2ccc(/C=C3\Sc4ccccc4N(Cc4ccc(F)cc4)C3=O)cc2)CC1 | – | 35.0 | 87.3 | 73.5 | – | –
Cc1nn2c([nH]c(=O)c3ccccc32)c1C=O | – | – | – | – | – | –
Cc1ccc(OCc2ccc(C(=O)Nc3nc4ccccc4n3Cc3ccccc3)o2)c([N+](=O)[O-])c1 | – | – | 32 | – | – | 68
NC(N)=N/N=C/c1ccc(Cl)cc1Cl | · | – | – | – | – | 50.8
Cc1ccc(-c2nn(CCC(=O)NN3CCOCC3)c(=O)c3ccccc23)cc1 | · | – | – | – | – | –
Cc1ccc(-c2ccc(=O)n(CC(=O)N3CCN(c4cccc(C)c4)C(C)C3)n2)cc1 (centres undefined) | – | – | – | – | – | –
CCN(CC)S(=O)(=O)c1ccc(NC(=O)c2cc(C(=O)OC)cc([N+](=O)[O-])c2)cc1 | – | 33 | – | – | – | –
N#Cc1ccc(CSc2nnc(NC(=O)c3ccc4ncsc4c3)s2)cc1 | – | 74.5 | – | 86.1 | – | –
Cn1c(NNC(=O)C2CCCCC2)cc(=O)n(C)c1=O | – | – | – | – | – | –
CNc1nnc(-c2cc3cc(Cl)ccc3oc2=O)s1 | – | – | – | – | 64 | –
CCc1nn2c(=O)cc(COc3ccc(/C=C4\C(=N)N5N=C(CC(C)C)SC5=NC4=O)cc3)nc2s1 | · | – | – | – | – | –
COc1cccc(/C=N/Nc2snc(SC)c2C#N)c1 | – | – | – | – | – | –
O=C(NCC1CCCO1)c1ccc(CSCc2cccc(F)c2)o1 (centres undefined) | – | – | – | – | – | 89
COc1ccc(/C=N/NC(=O)c2ccccc2F)cc1CN1CCN(c2ccc(F)cc2)CC1 | – | – | – | – | – | –
CCN(CC)CCNC(=O)/C(=C/c1cn(C)c2ccccc12)NC(=O)c1ccc(OC)c(OC)c1 | · | – | – | – | – | 94.7
CN1CCN(CCCN2c3ccccc3Sc3ccc(Cl)cc32)CC1 | – | – | 109.9! | – | 77.2 | –
CC1=C/C(=C\c2ccc(Br)o2)C(=O)O1 | – | – | – | – | 71 | –
COc1ccc(-c2cc3nc4ccccc4n3c(N)c2C#N)cc1 | · | – | – | 71.3 | 80.9 | 71.7
COc1cccc(CNC(=O)C(C(=O)NCc2cccc(OC)c2)c2ncc(C(F)(F)F)cc2Cl)c1 | – | – | – | – | – | –
Cc1c(C(=O)OCC(C)C)[nH]c2c1C(=O)CC(c1cccs1)C2 (centres undefined) | – | – | – | – | – | –
Cc1ccc(C(C)C)c(OCc2ccc(C(=O)N/N=C/c3ccc(C(=O)O)cc3)cc2)c1 | · | – | – | – | – | –
COc1cc(/C=C2\SC(=O)NC2=O)ccc1Oc1ccc([N+](=O)[O-])cc1[N+](=O)[O-] | – | – | – | – | 87 | –
Nc1nc(CCOc2ccc(F)cc2)cs1 | – | – | 40 | – | – | –

From PubChem BioAssay
